Sampled rows, rich in hits. Any-hit rate of the full collection: about 12%.
BAZ2B inh: BAZ2B (human) inhibition; Q9UIF8; AlphaScreen BAZ2B-H3K14Ac peptide displacement; Potency, µM (titrated, usually from 114 µM), inactives show top-dose activity change, negative = inhibition, hits mostly inhibitors; 4.4% of 360,000 active; also: potency is read from the fitted curve at half-maximal effect; % is scaled to controls: 0 for no effect and ±100 for the full control effect; nearly all actives have a fitted effect of over 60% in size
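BAZ2B (50 nM) with biotin-H3(5-23)K14Ac peptide (50 nM) in PBS pH 7.4, 0.01% Tween-20, preformed 30 min, then compound 30 min at room temperature; top concentration 110uM. AlphaScreen streptavidin donor/nickel chelate acceptor beads (10 ug/mL final), 20 min dark, signal read.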
G9a block: G9a (human) methyltransferase inhibition; G9a H3K9 monomethylation, AlphaScreen, 2 h; Potency, µM (titrated, usually from 102 µM), for inactives: at the highest dose activity, negative = inhibition, usual class: inhibitors; 8.8% of 350,000 active; also: potency is read from the fitted curve at half-maximal effect; % is scaled to controls: 0 for no effect and ±100 for the full control effect; nearly all actives have a fitted effect of over 75% in size
Target sequence (Q96KQ7 913-1193 limits assumed): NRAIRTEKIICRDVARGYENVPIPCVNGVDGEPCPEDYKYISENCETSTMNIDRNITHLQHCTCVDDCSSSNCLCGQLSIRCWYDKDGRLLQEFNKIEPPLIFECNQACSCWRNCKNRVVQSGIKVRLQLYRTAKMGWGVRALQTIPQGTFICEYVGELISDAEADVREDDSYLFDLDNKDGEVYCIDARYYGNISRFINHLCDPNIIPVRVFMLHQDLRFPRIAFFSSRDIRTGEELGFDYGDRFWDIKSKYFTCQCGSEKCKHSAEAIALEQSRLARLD
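G9a (20 nM) preincubated 15 min RT with compounds, then 500 nM biotinylated H3K9 peptide and 20 uM SAM added; 2 h RT reaction. Monomethyl-H3K9 product detected by AlphaScreen with anti-H3K9me1 antibody, streptavidin donor and anti-rabbit IgG acceptor beads.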
HP1b chromo inh: blocks HP1-beta chromodomain binding to methylated histone tails; P83916; AlphaScreen HP1-beta / biotin-H3K9me3 peptide binding; Potency, µM (highest dose often 114 µM), for inactives: at the highest dose activity change, negative = inhibition, actives largely listed as inhibitors; 0.56% of 390,000 active; AID 540317; also: potency is read from the fitted curve at half-maximal effect; nearly all actives have a fitted effect of over 70% in size
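Compound inhibition of the preformed complex between 50 nM HP1-beta and 50 nM biotinylated H3K9me3 peptide was read by AlphaScreen. Buffer was PBS pH 7.4 with 0.01% Tween-20. Incubations ran 30 min at room temperature, with 10 ug/mL donor/acceptor beads.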
PLK1 PBD block: PLK1 (human) polo-box domain binding inhibition; 2.8% of 360,000 active; Potency, µM, inactives show max response, negative = inhibition, usual class: inhibitors; Plk1 PBD binding of FITC phosphopeptide, fluorescence polarization; also: potency is read from the fitted curve at half-maximal effect; series mostly up to about 57 µM; % is scaled to controls: 0 for no effect and ±100 for the full control effect; nearly all actives have a fitted effect of over 65% in size
PI5P4Ka inh: inhibitors of human PI5P4K alpha; PI5P4Kalpha enzyme, ADP-Glo luminescence, 60 min; active compounds read low; 1.2% of 330,000 active; P48426; max response, %; active = max response of -50% or lower; inconclusive = between -30% and -50%; inactive = -30% or higher; also: value at the top dose of about 77 µM; % is scaled to controls: 0 for no effect and ±100 for the full control effect
Target sequence (P48426 whole entry, looked up): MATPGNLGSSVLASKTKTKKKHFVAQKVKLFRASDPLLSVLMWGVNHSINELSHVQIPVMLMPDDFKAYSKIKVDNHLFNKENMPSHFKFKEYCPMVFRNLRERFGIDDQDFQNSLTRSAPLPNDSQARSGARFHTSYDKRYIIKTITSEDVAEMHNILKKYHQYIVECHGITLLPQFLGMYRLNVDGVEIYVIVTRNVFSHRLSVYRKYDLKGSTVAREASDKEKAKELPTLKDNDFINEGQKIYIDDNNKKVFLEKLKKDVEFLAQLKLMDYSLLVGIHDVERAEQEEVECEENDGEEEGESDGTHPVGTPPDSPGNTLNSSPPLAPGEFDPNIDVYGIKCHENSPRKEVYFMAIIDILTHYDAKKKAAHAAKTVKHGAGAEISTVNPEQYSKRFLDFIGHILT
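Reactions run in 0.038 M HEPES pH 7.4, 0.28 mM EGTA, 0.1% CHAPS and 5% DMSO, with PI5P4Kalpha, substrate, compound and 5 microM ATP final, one hour at room temperature. Readout is ADP-Glo luminescence.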
JMJD2A Tudor inh: JMJD2A Tudor domain (human) inhibition. O75164. AlphaScreen JMJD2A-Tudor / H3K4me3 peptide binding. Potency, µM (highest dose often 114 µM), without a hit: at the highest dose activity change, negative = inhibition, usual class: inhibitors. 4.4% of 390,000 active. AID 504339; also: potency is read from the fitted curve at half-maximal effect; % is scaled to controls: 0 for no effect and ±100 for the full control effect; nearly all actives have a fitted effect of over 50% in size
* marks the source's active call; other numbers are inactive results; u = inconclusive; x = no result given; [ ] = remark or other dose. Unless noted, calls follow the shape of the dose curve; as a rule, active = well fitted curve in the direction sought with a large enough effect; inconclusive = small, poorly fitted or top-dose-only effect, or another doubt; inactive = no such curve, though single readings can be large; an effect the other way counts as inactive or inconclusive.

SMILES | BAZ2B inh | G9a block | HP1b chromo inh | PLK1 PBD block | PI5P4Ka inh | JMJD2A Tudor inh
CC1CC(C)CN(C(=O)CSc2nnc(-c3ccc(F)cc3)o2)C1 (configuration not stated) | -5.7% | 70.8µM* | 20.9% | -18.8% | -7.6 | -6.3%
Cc1ccc(Sc2ncccc2C(=O)NCc2cc([N+](=O)[O-])ccc2O)c(C)c1 | 35.5µM* | x | 16.0% | -7.7% | 12.0 | -34.9%
Cc1ccc(C2(CCNCc3ccc(N(C)C)cc3)CCOC(C(C)C)C2)cc1 (configuration not stated) | 35.5µM* | u | u | 3.4% | 24.4 | 39.8µM*
C/C(CC(=O)Nc1ccc(N(C)C)cc1)=N\NC(=O)c1ccccc1O | 35.5µM* | 50.1µM* | -18.2% | 0.9% | 0.5 | 56.2µM*
COc1ccc(C2c3[nH]c4ccccc4c3CCN2Cc2cccn2-c2ncccn2)cc1C (configuration not stated) | 35.5µM* | 18.0%[0.501 µM] | u | -6.4% | 0.3 | u
O=C(CNC(=O)c1ccc2ccccc2c1)OC(C(=O)Nc1cc(C(F)(F)F)ccc1Cl)c1ccccc1 (configuration not stated) | x | x | x | x | x | -17.8%
COc1cccc(/C=N/NC(=O)C(=O)N2CCCC2)c1OC | 7.8% | u | 9.2% | -6.3% | 1.6 | 2.0%
CCN(CC(=O)Nc1ccc2c(c1)OCCO2)C(=O)c1ccc(C(F)(F)F)cc1 | -28.3% | -13.1% | 4.8% | -5.0% | 3.2 | -23.4%
COc1ccc(O[C@H]2C=C[C@@H](c3ccccc3)O[C@@H]2COC(=O)CC/C(C)=N/OC[C@@H](O)COCc2ccco2)cc1 | -37.8% | u | x | x | x | x
O=C(CCCN1C(=O)/C(=C/c2cccs2)SC1=S)NNC(=O)c1cccnc1 | u | 7.2%[59 µM] | 13.8% | -9.4% | -9.9 | -32.6%
CC1(C)Cc2c(sc(NC(=O)c3ccccc3)c2C(=O)O)CO1 | -34.8% | 44.7µM* | -16.7% | 13.4µM* | -22.3 | -4.5%
O=C(CN1CCCCC1CO)c1ccc(OC(F)F)cc1 (configuration not stated) | -14.4% | 56.2µM* | 47.7% | -5.1% | 2.4 | 2.1%
Oc1ccc(C[C@@H]2CNC(=S)N2CCc2cc(C(F)(F)F)cc(C(F)(F)F)c2)cc1 | -12.7% | u | 40.1% | 1.7% | 9.0 | -20.7%
O=C(CN1C(=O)NC2(CCCCC2)C1=O)Nc1nc2c(F)cc(F)cc2s1 | 4.5% | 50.1µM* | 22.4% | -18.2% | -50.3* | -20.0%
COc1cccc(CN2CCNC(=O)C2CC(=O)NC2CCCC2)c1OC (configuration not stated) | -15.7% | 39.8µM* | 9.3% | -14.2% | -11.4 | -24.0%
CC(C(=O)Nc1ccc(O)cc1C(=O)O)N1C(=O)/C(=C\c2cccs2)SC1=S (configuration not stated) | 50.1µM* | 7.94µM* | u | 6.7µM* | u | 44.7µM*
CC(=O)Nc1sc2c(c1CN1CCCC1)CCCC2 | 0.5% | u | -2.7% | -2.6% | -3.1 | -19.0%
S=c1nc(-c2ccco2)[nH][nH]1 | u | 1.78µM* | u | -15.3% | -17.3 | 7.08µM*
COc1ccc(Cn2c(C(=O)O)c(CNCc3ccc(OC)cc3OC)c3ccc(C)cc32)cc1 | -31.2% | -33.5%[59 µM] | 30.8% | x | x | -21.4%
NS(=O)(=O)c1cc(C(=O)OCC(=O)c2ccc3c(c2)OCCO3)ccc1Cl | -24.1% | 24.2%[12.7 µM] | 5.8% | 29.9µM* | u | -26.1%
COc1ccc(C(C)=O)cc1CSc1nnc(Nc2ccc(C)cc2C)s1 | -19.6% | 35.5µM* | -9.0% | -13.1% | -3.4 | u
COc1cc(C(C(=O)NCC2CCCO2)N(C(=O)Cn2nnc3ccccc32)c2ccc(OC)c(OC)c2)ccc1O (configuration not stated) | 1.8% | 24.5%[59 µM] | 27.7% | 5.9% | 2.4 | 0.0%
CC(C(=O)Nc1nccs1)N1C(=O)c2ccccc2S1(=O)=O (configuration not stated) | 2.0% | -50.6% | 13.0% | -4.1% | 2.5 | -12.3%
CCOC(=O)CCC(NC(=O)CC(=O)NC(CCC(=O)OCC)C(=O)OCC)C(=O)OCC (configuration not stated) | -27.6% | 70.8µM* | 45.6% | 2.0% | 4.7 | 2.1%
O=C(Nc1c(F)cccc1F)c1ccc2c(c1)CCN2S(=O)(=O)c1ccccc1 | -10.1%[57.1 µM] | -0.9% | 22.4% | -7.8% | -7.4 | -18.0%
SMILES | BAZ2B inh | G9a block | HP1b chromo inh | PLK1 PBD block | PI5P4Ka inh | JMJD2A Tudor inh
CCc1cccc(CC)c1NC(=O)CCS(=O)(=O)c1ccc2c(c1)CCN2C(C)=O | x | -0.3%[59 µM] | 45.9% | x | x | -2.7%
O=C(CC(=O)c1ccncc1)c1ccccc1 | x | x | 6.9% | -4.6% | 9.6 | 31.6µM*
CC(C)OCCCn1c(=O)c2ccccc2n2c(-c3ccc(F)c(F)c3)nnc12 | 50.1µM* | u | -25.5% | x | x | u
CCNc1nc(NCC)n2c(SCC(=O)Nc3ccc(CC)cc3)nnc2n1 | -32.7% | 2.51µM* | u | 6.7µM* | u | u
COCc1cc(CN2CCN(C)CC2)c(O)c2ncccc12 | 1.12µM* | -125.7% | 21.4% | 0.1% | 1.8 | 7.94µM*
NNC(=O)c1ccc(CSc2cccc3cccnc23)cc1 | -21.9% | 4.9% | 45.7% | 0.0% | 0.2 | -8.9%
O=C(COC(=O)[C@@H]1CCCN1S(=O)(=O)c1ccccc1F)c1ccccc1 | -6.5% | -0.4% | 49.4% | 6.8% | -0.2 | 2.1%
CN(CC(=O)Nc1ccc(Cl)c(Cl)c1)C(=O)CN1C(=O)NC2(CCCC2)C1=O | 9.4% | u | 4.8% | -6.4% | 2.4 | -20.7%
COc1ccc(NC(C)C(=O)Nc2cc(C(F)(F)F)ccc2N2CCOCC2)c(OC)c1 (configuration not stated) | 31.6µM* | u | u | -13.8% | 0.4 | 44.7µM*
O=C(CCCN1C(=O)c2ccccc2C1=O)NC1=NCCS1 | -7.9% | 3.8%[59 µM] | 24.4% | -3.7% | 0.0 | 31.6µM*
CCN(CC)c1ccc(/C=N/N2CCOCC2)c(O)c1 | -34.1% | u | 5.6% | 10.2% | -0.1 | -25.5%
CC(C)(C)c1ccc(S(=O)(=O)/C=C/C#N)cc1 | x | 0.947µM* | x | x | x | x
O=C(CCNc1ccc(Br)cc1)c1cccc([N+](=O)[O-])c1 | u | 3.16µM* | 79.4µM* | u | 0.3 | 20µM*
CN(CCC#N)C(=O)COC(=O)c1c2c(nc3ccccc13)/C(=C\c1ccco1)CC2 | x | x | u | -16.3% | u | u
CCCCCCCCN1C(=O)[C@H](CC(=O)NCc2cccc3ccccc23)C[C@@]2(C(=O)OC)CC(C)(C)CC=C12 | x | x | x | 8.2% | 17.4 | x
O=C(NNC(=S)NC(=O)c1cccnc1)c1ccccc1 | 4.5%[57.1 µM] | 28.2µM* | 0.9% | -4.5% | -14.0 | u
CC1COc2c3ccccc3nn21 (configuration not stated) | x | x | x | -9.4% | 2.9 | x
Nc1nc(-c2ccc(F)cc2)cs1 | u | 44.7µM* | -38.7% | u | -2.7 | -22.5%
